High-throughput results: PubChem BioAssay, National Center for Advancing Translational Sciences (NCATS)
Sampled rows, rich in hits. Any-hit rate of the full collection: about 7.3%.
FMDV inh: High Throughput Screening for Foot and Mouth Disease Virus Antivirals. FMDV antiviral cell-based qHTS. Potency, µM (series often up to 57.9 µM), actives largely listed as inhibitors. actives 1.2% (n = 410,000). AID 1159524, 2015; calls by dose curve; tested in HEK293T cells; also: read-out not given here; nearly all actives have a fitted effect of over 45% in size
HCV inh: qHTS Assay for Inhibitors of Hepatitis C Virus (HCV) | Huh7.5.1 HCVcc-Cre infection, luciferase reporter, 44 h | Potency, µM (titrated, usually from 41.8 µM), actives largely listed as inhibitors | actives 3.4% (n = 340,000); active = well fitted inhibition curve with a large enough effect; inconclusive = small, poorly fitted or top-dose-only effect, or another doubt; inactive = no such curve, though single readings can be large or run the other way
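Cells seeded at 1,000/well and cultured 4 h, then compounds added followed by HCVcc-Cre virus (~0.5 moi). After 44 h further culture, luciferase substrate was added, plates held 15 min at room temperature, and luminescence read for 15 sec.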
Vaccinia Venus: qHTS for Stage-Specific Inhibitors of Vaccinia Orthopoxvirus: Venus Reporter Primary qHTS; Potency, µM (series often up to 36.5 µM), most hits filed as inhibitors; Vaccinia virus Venus reporter expression, fluorescence; actives 0.46% (n = 330,000); calls by dose curve; tested in A549 cells; also: nearly all actives have a fitted effect of over 30% in size
VACV mCherry inh: qHTS for Stage-Specific Inhibitors of Vaccinia Orthopoxvirus: mCherry Reporter Primary qHTS. Vaccinia virus mCherry reporter infection, fluorescence. Potency, µM (titrated, usually from 36.5 µM), usual class: inhibitors. actives 0.63% (n = 310,000); calls by dose curve; tested in A549 cells; also: nearly all actives have a fitted effect of over 35% in size
HCMV inh: qHTS Assay for inhibitors of the human cytomegalovirus (HCMV). HFF cells, HCMV-luciferase reporter, 72 h; active compounds read low. activity change, negative = inhibition, % at 57.5 µM. actives 4.5% (n = 410,000). AID 1259415, 2018; in the data active = activity change below about -60%; inconclusive = no clear call, values can overlap the other calls; inactive = above about -39%
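Luciferase read-out from HCMV-luciferase-infected HFFs (MOI 1 PFU/cell) 72 h post infection at 37C; compounds added after 16 h cell attachment; activity normalized between buffer-only basal and Salinomycin (10uM) inhibitor controls.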
A number is an active result; 0 = inactive; ? = inconclusive; - = no result shown; [ ] = dose if it differs, or a comment.

SMILES | FMDV inh | HCV inh | Vaccinia Venus | VACV mCherry inh | HCMV inh
Cc1cc(C)c(C#N)c(SCS(=O)Cc2ccc(Cl)cc2)n1 (centres undefined) | - | 11µM | 0 | 0 | ?
O=C(NCc1ccc2c(c1)OCO2)c1ccc2c(c1)N(Cc1ccccc1F)C(=O)c1ccccc1S2 | 0 | - | 0 | 0 | 0
CCCn1c(C(=O)OC)cc2c1ccn2-c1ccc(F)cc1 | 0 | 31.6µM | - | - | 0
CCc1cc(=O)oc2cc(C)cc(OC(C)C(=O)NC3CCN(Cc4ccccc4)CC3)c12 (centres undefined) | 0 | 13µM | 0 | 0 | 0
CCn1c(=O)c(CCC(=O)NCC2CCCO2)c(C)c2c(C)nn(-c3ccccc3)c21 (centres undefined) | ? | 13µM | 0[7.34 µM] | 0[7.34 µM] | 0
COc1ccc(/C(N)=N/OC(=O)c2ccc3c(c2)OCO3)cc1OC | - | 8.9µM | 0 | 0 | 0
O=CNc1ccccc1 | 0 | 0 | 0 | 0 | 0
O=C(NCCc1ccccc1)c1ccc(S(=O)(=O)N2CCCCC2)cc1 | 0 | - | 0 | 0 | 0
Cc1cccc(N2CCN(C(=O)c3cn4ccccc4n3)CC2C)c1 (centres undefined) | ? | 0 | 0 | 0 | -62
C=CCNC(=S)/N=c1\sccn1C | 0 | 0 | - | - | 0
CC(=O)N1CCN(S(=O)(=O)c2cccc(C(=O)OCC(=O)NCc3ccccc3Cl)c2)CC1 | 0 | - | 0 | 0 | 0
Cc1ccccc1NC(=O)NNC(=O)CCc1ccccc1 | 0 | 0 | 0 | 0 | 0
CCOc1ccc(NC(=O)c2cccc(OC(=S)N3CCOCC3)c2)cc1 | 0 | 0 | 0 | 0 | -67.8
N#Cc1sc2nc(-c3ccccc3)cc(-c3ccco3)c2c1N | 0 | 13µM | 0 | 0 | 0
COc1ccccc1C(=O)N(CCN(C)C)c1nc2cc(C)cc(C)c2s1 | 0 | 0 | - | - | 0
CC(C)COc1ccc(N)cc1OCC(C)C | 0 | 2.82µM | 0 | 0 | 0
CSCCC(NS(=O)(=O)c1ccc(C)cc1)C(=O)NCC(C)(C)N1CCOCC1 (centres undefined) | 0 | ? | - | - | 0
C/C(=N\Nc1nncc2ccccc12)c1ccc(C(C)(C)C)cc1 | 0 | 2.5µM | 0 | 0 | -
Cc1ccc(C)c(N2CCN(C(=O)C3CCN(S(=O)(=O)c4c(C)noc4C)CC3)CC2)c1 | ? | ? | - | - | -68.4
Cc1cc(Br)ccc1OCCCCN1CCC(C)CC1 | 0 | 13µM | 0 | 0 | -60
COc1ccc(C2(c3ccc(OC)cc3)NC(=O)NC2=O)cc1 | 0 | 0 | 0 | 0 | 0
O=C(Nc1nc2ccccc2n1CCN1CCOCC1)c1ccc(Cn2cc([N+](=O)[O-])cn2)o1 | 0 | 0 | 0 | 0 | 0
O=C1NC(c2ccccn2)Nc2sc3c(c21)CCC3 (centres undefined) | 0 | 0 | 0 | 0 | -103
CCc1ccccc1Nc1nn2c(=O)c3ccc(C(=O)NCc4ccccc4OC)cc3nc2s1 | 0 | - | 0 | 0 | ?
CCN(C(=O)COC(=O)c1cc(-c2cccc3ccccc23)nc2ccccc12)C1CCS(=O)(=O)C1 (centres undefined) | 0 | 0 | 0 | 0 | 0
SMILES | FMDV inh | HCV inh | Vaccinia Venus | VACV mCherry inh | HCMV inh
O=C(c1ccc(CS(=O)c2ccccc2Cl)o1)N1CCN(C2CCCCC2)CC1 (centres undefined) | 0 | - | 0 | 0 | -101
O=c1c(-c2ccco2)nc2ccccc2n1/C=C(/c1ccc(C(F)(F)F)cc1)n1c(=O)[nH]c2ccccc21 | - | - | - | - | 0
COc1ccc(N(CC(=O)N/N=C/c2ccc(-c3ccc([N+](=O)[O-])cc3)o2)S(=O)(=O)c2ccc(C)cc2)cc1Cl | 0 | 0 | 0 | 0 | 0
NC(=O)c1nnn(Cc2cc(Cl)c(C(=O)c3ccc(Cl)cc3)c(Cl)c2)c1N | ? | - | 0 | 0 | -91.2
CCc1nc2c(OCC(=O)c3ccc(Cl)cc3Cl)cccn2c1N(C)C(=O)COc1ccccc1 | 0 | - | 0 | 0 | 0
CC(C(Sc1ccccc1N)c1ccccc1)[N+](=O)[O-] (centres undefined) | ? | 0 | - | - | -67
CCCCC(=O)N1CCc2cc(OC)c(OC)cc2C1COc1ccc(OC)cc1 (centres undefined) | 0 | - | 0 | 0 | -98.3
O=S(=O)(c1ccc(OC(F)(F)F)cc1)N1CCC(O)(c2cccc(C(F)(F)F)c2)CC1 | 0 | 8.9µM | - | - | 0
O=C1CC(NS(=O)(=O)c2cccnc2)CN1c1cccc(F)c1 (centres undefined) | 0 | 0 | 0 | 0 | ?
Cc1ccc(C)c(CN2C(=O)c3ccccc3Sc3ccc(C(=O)NCc4ccco4)cc32)c1 | 0 | - | 0 | 0 | -69
Cc1cccc(NC(=O)NCC2CCN(c3ccc(S(=O)(=O)N4CCOCC4)cc3)CC2)c1 | 0 | ? | 0 | 0 | 0
Cc1ccc(C(=O)NN=C2CCCCCC2)s1 | 0 | 0 | - | - | ?
Cc1ccccc1-n1sc2cc(F)ccc2c1=O | ? | ? | 0 | 0 | -98
CCc1ccc(-c2cc(C)no2)cc1S(=O)(=O)N1CCOc2ccccc21 | ? | 11µM | 0 | 0 | -74
CCOc1ccc(NC(=O)c2cc3sc(Cl)cc3n2CC)cc1 | 0 | - | ? | 0 | 0
COc1cccc(-c2nc3cc(SC)ccc3cc2CN(C(=O)c2csc(C)n2)C2CC2)c1 | 28.2µM | - | 0 | 0 | -
CC1Cc2ccccc2N1S(=O)(=O)c1cccc(C(=O)NCCCO)c1 (centres undefined) | 0 | 0 | 0 | 0 | 0
O=C(NNC(=O)C1CCN(Cc2ccc(F)cc2Cl)CC1)Nc1ccc([N+](=O)[O-])cc1 | 0 | 11µM | - | - | 0
Cc1ccc(-n2nc3c(=O)n(CC(=O)Nc4ccccc4F)nc(C)c3c2C)c(C)c1 | ? | - | ? | ? | 0
Cc1no[n+]([O-])c1COc1cccc(/C=N/Nc2nncn2N)c1 | 0 | 0 | - | - | -82
Cc1cc(/C=C(\C#N)C(N)=O)c(C)n1-c1ccc(N2CCOCC2)c([N+](=O)[O-])c1 | ? | ? | 0 | ? | -74.7
COCCn1c(=O)[nH]c2cc(C(=O)N3CCN(c4cccc(Cl)c4)CC3)ccc2c1=O | ? | ? | 0 | 0 | 0
CC1(C(=O)NCCc2ccccc2)Cc2c(-c3ccc4c(c3)OCO4)ccnc2O1 (centres undefined) | 0 | - | 0 | 0 | 0
COc1ccc(C2C3=C(CC(C)(C)CC3=O)Oc3ncn(CC(C)C)c(=N)c32)cc1 (centres undefined) | 0 | 0 | 0 | - | 0
CC(C)OC(=O)CC(=O)CSc1nc2c(c(-c3cccs3)c1C#N)CCC2 | 0 | 10µM | 0 | 0 | 0
Cc1ccc(S(=O)(=O)Nc2cc(Cl)c(O)cc2C)cc1 | 0 | ? | - | - | -70
O=S(=O)(c1ccc(NC(=S)N/N=C/c2c3ccccc3cc3ccccc23)cc1)N1CCOCC1 | 0 | 2.82µM | ? | 0 | -94.7
CC(C)CN(CC(C)C)S(=O)(=O)c1ccc(C(=O)Nc2sc3c(c2C(N)=O)CC(C)(C)NC3(C)C)cc1 | 0 | - | 0 | 0 | -97
COc1cc(CCC(=O)NCc2ccc3c(c2)CCN3C(=O)c2ccc(F)cc2)cc(OC)c1OC | 0 | - | 0 | 0 | 0
